The text below walks through data of PubChem BioAssay (NCI).

Compounds without any hit were thinned out: in the full panel of roughly 83,000, 20% have a hit.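 Testing used 96-well plates and a 48-hour single-concentration exposure. Example: -40 means 40% of the starting cells died.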 A number with no mark means an inactive call. Active and inactive are the calls of the source. Rule for the calls: active = growth percent below 10; inactive = the rest.

Some test systems named below: T-47D breast; BT-549 breast; MDA-MB-435 melanoma; SW-620 colon; MCF7 breast; HCT-116 colon; HCC-2998 colon; KM12 colon.
Experiment in all cases: NCI-60 one-dose screen, 48 h (100 = growth as untreated, 0 = no growth, -100 = all killed)
What all share (details): 10 µM unless noted

Take `C=C1C(=O)O[C@@H]2[C@@H]3O[C@@](C)(CC/C=C(\C)CCC[C@@H]2C)[C@H](O)C[C@@H]13`: the growth in the assay with T-47D breast is 50.9%; in the assay with BT-549 breast, 19.1%; in the assay on MDA-MB-435 melanoma it was 19.2%; in the assay with SW-620 colon, 33.5%; with MCF7 breast, 36.3%; in the assay on HCT-116 colon it was -4.01% (active). The values for the growth with HCC-2998 colon and in the assay on KM12 colon were 97.5% and 75.8%, respectively.
With `NC1=C(/C(N)=N/O)C(c2ccccc2)c2ccc3ccccc3c2O1` (stereo not drawn), the growth is 54.5% in the assay on T-47D breast; 28% in the assay on BT-549 breast; -56.2% (active) with MDA-MB-435 melanoma; 23% in the assay with SW-620 colon; 9.02% (active) with MCF7 breast; 6.57% (active) with HCT-116 colon. Moreover, the growth is 11.8% in the assay on HCC-2998 colon and 11.1% in the assay with KM12 colon.
Take `Cc1cc(C2=NNC(=O)Cc3cc4c(cc32)OCCO4)cc(C)c1N`: the growth with T-47D breast is 46.1%; in the assay on BT-549 breast, 30.7%; in the assay with MDA-MB-435 melanoma, -12.6% (active); in the assay on SW-620 colon it was 26.5%; in the assay on MCF7 breast it was 16.7%; in the assay with HCT-116 colon, 20.4%. In addition, the growth with HCC-2998 colon is 48.8%; with KM12 colon, 24%.
With `O=C1NN(C(=O)c2ccc(Cl)cc2)C(c2ccccc2)=N/C1=C\c1cn(-c2ccccc2)nc1-c1ccccc1`, the growth was 90.4% in the assay with T-47D breast; 101% in the assay on BT-549 breast; 71.4% in the assay on MDA-MB-435 melanoma; 101% in the assay with SW-620 colon; 91.3% in the assay with MCF7 breast; 82.4% in the assay on HCT-116 colon. Besides, the growth was 101% in the assay with HCC-2998 colon and 98.6% in the assay on KM12 colon.
On to `CCCCCCCC[C@@H](O)CC(=O)N[C@@H](CC(N)=O)C(=O)N[C@@H](CCC(N)=O)C(=O)N[C@@H](CC(=O)c1cc(C)cc(O)c1C(=O)c1c(O)cccc1O)CC(C)C`, for which the growth in the assay with T-47D breast is -3.58% (active); in the assay with BT-549 breast, -1.45% (active); in the assay with MDA-MB-435 melanoma, -39.6% (active); in the assay on SW-620 colon, 18.3%; in the assay with MCF7 breast, 29.9%; in the assay on HCT-116 colon it was -9.35% (active). The growth in the assay on HCC-2998 colon is -72.6% (active); in the assay on KM12 colon, 1.64% (active).
`O=C(NS(=O)(=O)c1ccccc1)n1cc(-c2ccncc2)c(-c2ccc(Cl)c(O)c2)n1`: the growth in the assay on T-47D breast was 107%; with BT-549 breast, 104%; in the assay with MDA-MB-435 melanoma it was 67.9%; in the assay with SW-620 colon it was 136%; in the assay with MCF7 breast, 109%; with HCT-116 colon, 89.1%. Moreover, the growth in the assay on HCC-2998 colon is 127%; in the assay with KM12 colon, 99.6%.
As to `Cc1ccc(S(=O)(=O)NCCNc2nccc(-c3c(-c4cccc(N)c4)nc4sccn34)n2)cc1`, the growth in the assay with T-47D breast is 51.7%; in the assay on BT-549 breast, 87.5%; with MDA-MB-435 melanoma, 93.5%; in the assay with SW-620 colon it was 123%; in the assay on MCF7 breast it was 83.4%; in the assay on HCT-116 colon it was 99.2%. For the same compound, the growth is 132% in the assay with HCC-2998 colon and 92.2% with KM12 colon.
Turning to `C=C[C@@H]1C[C@@H]2Cc3cc(F)ccc3N1O2`, the growth with T-47D breast was 111%; with BT-549 breast, 124%; with MDA-MB-435 melanoma, 98.7%; with SW-620 colon, 112%; with MCF7 breast, 100%; in the assay with HCT-116 colon, 112%. The growth is 95.3% with HCC-2998 colon and 108% in the assay on KM12 colon.
For `COc1ccc2c(c1)cn1c3ccc(OC)cc3[nH]c(=O)c21`, the growth is -32.2% (active) in the assay with T-47D breast; -0.958% (active) with BT-549 breast; -80% (active) in the assay on MDA-MB-435 melanoma; -38.9% (active) in the assay with SW-620 colon; -47.5% (active) in the assay on MCF7 breast; -75.8% (active) in the assay with HCT-116 colon. Further, the growth is -68.5% (active) in the assay on HCC-2998 colon and -61.7% (active) in the assay on KM12 colon.
For `COc1ccc(Nc2[nH]n3c(=O)cc(-c4ccccc4)nc3c2C(=O)Nc2ccc(C)cc2)c(OC)c1`, the growth with T-47D breast was 83.8%; in the assay on BT-549 breast it was 92.9%; with MDA-MB-435 melanoma, 96.8%; in the assay with SW-620 colon, 99.5%; in the assay with MCF7 breast, 99.6%; in the assay with HCT-116 colon it was 84.2%. Further, the growth in the assay on HCC-2998 colon is 111%; in the assay with KM12 colon, 106%.
With `O=C([O][Sn]([O]C(=O)c1ccccn1)([c]1ccccc1)[c]1ccccc1)c1ccccn1`, the growth with T-47D breast was -14.9% (active); with BT-549 breast it was 98.5%; in the assay with MDA-MB-435 melanoma it was 80.6%; with SW-620 colon, 0.566% (active); in the assay on MCF7 breast, 31.8%; in the assay with HCT-116 colon, 30.7%. For the same compound, the values for the growth in the assay with HCC-2998 colon and in the assay with KM12 colon were 88.3% and 97.4%, respectively.
`Cc1ccc2nc(-c3cc4c([nH]c5ccccc54)c(-c4ccc(F)c(F)c4)n3)[nH]c2c1`: the growth in the assay with T-47D breast was 77.8%; in the assay with BT-549 breast, 83.7%; in the assay with MDA-MB-435 melanoma it was 91.3%; with SW-620 colon it was 101%; with MCF7 breast it was 51.8%; in the assay with HCT-116 colon, 15.2%. The growth in the assay on HCC-2998 colon was 88.6%; with KM12 colon, 72.4%.
With `CCCCNC(=O)Oc1ccc(/C(=C(\C)c2ccccc2)c2ccc(OCCN(CC)CC)cc2)cc1`, the growth with T-47D breast was 40.3%; in the assay on BT-549 breast, 72.3%; in the assay on MDA-MB-435 melanoma, 58.7%; with SW-620 colon it was 69.7%; in the assay on MCF7 breast, 33.8%; with HCT-116 colon it was 48.1%. Also, the growth in the assay on HCC-2998 colon is 82.6%; in the assay on KM12 colon, 60.6%.
Turning to `Cn1c(=O)cc(NC(=O)CN2CCN(c3cc4c(cc3F)c(=O)c(C(=O)O)cn4C3CC3)CC2)[nH]c1=O`, the growth in the assay on T-47D breast was 107%; in the assay on BT-549 breast, 105%; in the assay with MDA-MB-435 melanoma it was 101%; in the assay with SW-620 colon it was 99.3%; in the assay with MCF7 breast it was 94.2%; in the assay with HCT-116 colon, 103%. In addition, the growth with HCC-2998 colon was 100%; with KM12 colon, 101%.
`COc1ccc(/C=C(\C#N)c2cc(OC)c3c(c2)OCO3)cc1`: the growth with T-47D breast is 62.3%; in the assay with BT-549 breast, 30.9%; in the assay with MDA-MB-435 melanoma, -17.6% (active); in the assay with SW-620 colon it was 24.4%; in the assay on MCF7 breast it was 17.4%; with HCT-116 colon it was 6.05% (active). Also, the growth in the assay with HCC-2998 colon was 15.7%; in the assay on KM12 colon, 5.15% (active).
As to `COc1ccc(/C=C2\Oc3cc(OCCCN4CCCC4)ccc3C2=O)c(OC)c1`, the growth in the assay on T-47D breast was 99%; in the assay on BT-549 breast it was 95.4%; with MDA-MB-435 melanoma, 97%; in the assay on SW-620 colon, 33.5%; with MCF7 breast, 44.4%; with HCT-116 colon, 10.6%. Further, the results for the growth with HCC-2998 colon and in the assay with KM12 colon were 86.3% and 67.1%, respectively.
